Bioassay records: PubChem, several laboratories
Shown are actives, neighbours in structure and some others; about 2.6% of the full set was active somewhere.
CF NFkB inh: inhibitors of cystic fibrosis induced NF-kB. 360,000 tested, 0.86% active. inhibition, % at 5 µM. KKLEB NF-kB-GFP reporter, PAF-induced, GFP fluorescence overnight;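 active = at least 50% inhibition at 5 µM, scaled per plate between neutral and stimulator controls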;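 note: PAF is a Pseudomonas aeruginosa culture filtrate used as stimulus; plate controls were PAF-stimulated DMSO wells for no effect and unstimulated DMSO wells for full effect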
EWS-Fli block: blocks EWS/Fli oncoprotein-driven transcription. 350,000 tested, 0.67% active. inhibition, % at 12.6 µM. A673 NR0B1-luciferase reporter, viability-normalised;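 active = mean inhibition of at least 50% after viability correction, with every replicate also passing that limit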;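 note: firefly luciferase signal divided by Alamar Blue viability fluorescence both relative to DMSO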
KKLEB tox: counter-screen for CF NF-kB inhibitors: cytotoxicity; activity change (cytotoxicity), % at 5 µM; KKLEB CF airway cells viability, ATPlite luminescence, overnight; hits give low values; cells stimulated with P. aeruginosa culture filtrate; 360,000 tested, 0.36% active;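 active = corrected activity change at or below -50% at 5 µM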
TWEAK-Fn14 inh: blocks TWEAK-Fn14 interaction in a reporter cell assay | inhibition, % at 10 µM | TWEAK-stimulated Fn14 reporter cells, luciferase luminescence, 8 h | 360,000 tested, 2% active; in the data active = inhibition above about 50%
LGR2 antag: inhibitors of bursicon-induced Drosophila LGR2 receptor cAMP signaling; HEK293 LGR2, CRE-luciferase, bursicon-stimulated, 4 h; inhibition, % at 9.99 µM; 380,000 tested, 0.35% active; AID 720647;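 active = drop in luminescence signal, shown as inhibition above about 50% in the replicate tests, limit read from the data, passing the limit was not always enough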;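 note: agonist challenge used bursicon conditioned medium at about half maximal strength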
TROY signal inh: TROY signaling inhibition; Q293 LMP1-TROYcd NF-kB luciferase reporter, 4 h; inhibition, % at 10 µM; 360,000 tested, 0.98% active; AID 1347056;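 active = compounds whose plate-normalised and pattern-corrected inhibition of the luciferase reporter signal at the single screening dose is 50% or more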
CF NFkB conf: confirmation of cystic fibrosis induced NF-kB inhibitors | inhibition, % at 5 µM | 1,300 tested, 64% active | KKLEB CF airway cells, PAF-induced NF-kB-GFP fluorescence, overnight | shares compounds with CF NFkB inh; in the data active = inhibition above about 40%;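 note: stimulus PAF is a Pseudomonas aeruginosa filtrate and not platelet activating factor; plate controls were DMSO wells with stimulus for no effect and unstimulated DMSO wells for full effect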
* hit, by the source's call; u = inconclusive; x = no result given.

SMILES	CF NFkB inh	EWS-Fli block	KKLEB tox	TWEAK-Fn14 inh	LGR2 antag	TROY signal inh	CF NFkB conf
CCOc1ccccc1NS(=O)(=O)c1ccc(-c2cnc(C3CC3)o2)cc1	48	x	22	44	-21	48	x
COCC#Cc1ccc([C@H]2[C@@H](CO)N3C(=O)CN(C(=O)Nc4ccccc4F)C[C@@H]23)cc1	x	10	x	x	0	x	x
CC(=O)N1CC(=O)N=C1SCC(=O)Nc1nc(C)c(-c2ccccc2)s1	51*	-11	20	-5	-17	-17	60*
COc1ccc2ccccc2c1/C=N/NC(=O)c1cccc(Br)c1	7	5	1	-19	6	-26	x
O=C(c1ccc(S(=O)(=O)c2ccc(F)cc2)c([N+](=O)[O-])c1)N1CCCCCC1	54*	-14	-21	77*	46	43	39
Clc1ccc(-c2csc3ncnc(N4CCc5ccccc5C4)c23)cc1	55*	x	-12	78*	-4	55*	46*
Nc1ncc([N+](=O)[O-])c(N2CCCCCC2)n1	67*	-14	2	75*	14	33	91*
O=C1C(=O)N(CCS(=O)(=O)c2ccccc2)c2ccc(F)cc21	66*	x	-17	10	8	2	22
NC(=O)c1cccc(-c2ccnc3c2CC(C(=O)NCc2cccc(Cl)c2)O3)c1 (stereo unspecified)	-13	6	5	-6	-26	5	x
CC(C)C[C@@H]1NC(=O)[C@H](Cc2ccccc2)N(C)C(=O)[C@H](C)NC(=O)c2ccccc2NC(=O)[C@H](Cc2ccc(O)cc2)N(C)C1=O	82*	20	-24	26	17	-3	94*
COCC(=O)N1C[C@H](C)[C@@H](OC)CN(C)C(=O)c2ccc(NC(=O)c3ccc(OC)cc3)cc2OC[C@@H]1C	x	4	x	x	-2	x	x
C[C@H]1CN([C@@H](C)CO)C(=O)c2cc(NC(=O)Nc3ccc4c(c3)OCO4)ccc2O[C@@H]1CN(C)S(C)(=O)=O	x	-9	x	x	1	x	x
COc1ccc(C2CNC(=O)C2)cc1OC1CCCC1 (stereo unspecified)	52*	1	-14	9	-37	-4	55*
C/C(=N/Nc1ccccc1[N+](=O)[O-])c1ccc([N+](=O)[O-])cc1	51*	7	-38	-23	-1	51*	24
Nc1cc2c(cc1Br)-c1ccccc1C2=NO	50*	-77	10	37	-28	8	61*
O=C1/C(=C/c2ccc(O)cc2)CCc2ccc([N+](=O)[O-])cc21	-9	10	-9	-50	-8	-13	x
C[C@@H]1CN([C@H](C)CO)C(=O)c2cc(NC(=O)CCCCCC(=O)Nc3ccccc3N)ccc2O[C@H]1CN(C)C(=O)Nc1ccc2c(c1)OCO2	x	8	x	x	-15	x	x
Cc1cc(C)c2nc(C)cc(Nc3ccc(C(=O)NCCO)cc3)c2c1	-21	7	-2	-19	4	-27	x
CN(C)C(=O)c1cccc(-c2ccc3c(c2)[C@H]2[C@H](CCN2C(=O)Nc2cccc(F)c2)[C@@H](CO)N3C)c1	x	-4	x	x	4	x	x
Cc1cc2ccccn2c1C(=O)c1ccc(NN)c([N+](=O)[O-])c1	56*	10	-8	33	45	12	10
c1ccc(-c2cc(-c3nc4ccccc4[nH]3)c3ccccc3n2)cc1	56*	5	-8	55*	x	23	-87
COc1cccc(NC(=O)Nc2nnc(CC(=O)NCc3ccccc3)s2)c1	61*	-21	-2	29	-4	7	80*
CC(=O)c1sc(Nc2nc3ccc(F)cc3s2)nc1C	-2	x	-6	-86	x	-28	x
COc1ccc(CCNc2nc(-c3cccnc3)nc3ccccc23)cc1OC	58*	1	-28	28	-2	5	16
NC(c1ccccc1)c1csc(NC(=O)Nc2cccc(Cl)c2)n1 (stereo unspecified)	59*	0	-1	24	u	15	59*
